According to PubChem BioAssay AID743330 (NMMLSC, 2014):
Active and inactive are the calls of the source. The rule behind the calls is not given here.

System: Cdc42 mutant
Experiment: fluorescent GTP concentration effect on GTPase potency – biochemical, four GTPases, bead flow cytometry, mechanism study, profiling panel (AID 743330)
Conditions: bead-based flow cytometry, fluorescent GTP binding to GTPases

Row | SMILES | EC50
1 | CC1(C)Cc2c(sc(NC(=S)NC(=O)c3ccc(F)cc3)c2C(=O)O)CO1 | 54 nM (active)
2 | CCC1(C)Cc2c(sc(NC(=S)NC(=O)c3ccccc3)c2C(=O)O)CO1 (configuration not stated) | 4 nM (active)
